Measurements as given in PubChem BioAssay (NCI).
The panel holds about 79,000 compounds, 15% with a hit somewhere; the sample as a whole holds those more often. No stated cut-off is given here; in the data, active means growth inhibition above about 70%; inactive means the rest.

What was measured:
[1] = NCI Yeast Anticancer Drug Screen. Data for the rad50 strain (AID 155);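 further: 0% = growth of vehicle-only cultures of the same strain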; settings: S. cerevisiae rad50 strain growth inhibition; at 50.0 µM; active compounds read high
Method in brief: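 Growth of the mutant yeast was measured after compound exposure and referenced to vehicle-treated cultures.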

[2] = NCI Yeast Anticancer Drug Screen. Data for the mec2-1 strain (AID 157); settings: S. cerevisiae mec2-1 strain, at 50.0 µM, active compounds read high
Method in brief: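 Each compound was tested on mec2-1 yeast, a strain altered in DNA damage repair or cell cycle control. Growth inhibition is reported relative to vehicle.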

[3] = NCI Yeast Anticancer Drug Screen. Data for the sgs1 mgt1 strain (AID 161);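 further: 0% = growth of cultures given vehicle only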; settings: S. cerevisiae sgs1 mgt1 strain, at 50.0 µM, active compounds read high
Method in brief: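 Mutant yeast exposed to compound; growth scored against vehicle-only wells.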

[4] = NCI Yeast Anticancer Drug Screen. Data for the cln2 rad14 strain (AID 165);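 further: 0% = growth equal to vehicle treated cultures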; settings: S. cerevisiae cln2 rad14 strain, at 50.0 µM, active compounds read high
Method in brief: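 Test compounds were added to cln2 rad14 yeast cultures; inhibition of growth was then determined by comparison with vehicle treatment.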

[5] = NCI Yeast Anticancer Drug Screen. Data for the bub3 strain (AID 167); settings: S. cerevisiae bub3 mutant strain, at 50.0 µM, active compounds read high
Method in brief: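 Whole-cell yeast assay. The mutant strain was incubated with compounds, and growth inhibition was determined by comparison with vehicle-treated cells.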

[6] = NCI Yeast Anticancer Drug Screen. Data for the mlh1 rad18 strain (AID 175); settings: S. cerevisiae mlh1 rad18 strain growth inhibition; at 50.0 µM; active compounds read high
Method in brief: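 Inhibition values reflect reduced growth of mutant yeast versus vehicle-treated controls following compound exposure; the mutations affect DNA damage repair.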

Measured: growth inhibition

C(=C\CSc1ccccn1)/CSc1ccccn1
inactive: [1] 50% | [2] 6.4% | [3] 56.6% | [4] 18.6% | [5] 49.4% | [6] 25%

CCOC(=O)C1C(=O)CC(C)(O)C(C(=O)OCC)C1c1ccc(N(C)C)cc1 (stereo unspecified)
inactive: [1] -32.7% | [2] -15.7% | [3] -3.6% | [4] -37% | [5] -1.4% | [6] -10.2%

CCOC(=S)SCc1ccc([N+](=O)[O-])cc1
inactive: [1] 69.8% | [2] 18.4% | [3] 27.8% | [4] 18.6% | [5] 43% | [6] 16.9%

CCOC(=O)C(=CNc1ccc(S(N)(=O)=O)cc1)C(=O)OCC
inactive: [1] 13.7% | [2] 7.95% | [3] -31.1% | [4] 5.6% | [5] -14% | [6] -26.2%

Cc1ccc2nc3c(C)c(Cl)c(=O)cc-3sc2c1
inactive: [1] 7% | [2] 19.4% | [3] 7.4% | [4] -0.1% | [5] -2.4% | [6] 36.5%

C[n+]1cccc(C(=O)c2ccccc2)c1
inactive: [1] 6.4% | [2] -4.8% | [3] 0.65% | [4] 12.1% | [5] -0.55% | [6] 6.5%

CCOC(=O)CON
inactive: [1] -7.35% | [2] 1.9% | [3] -7.45% | [4] -51% | [5] -12.4% | [6] -5.8%

COc1ccc(CC(N)C(=O)OCCCl)cc1 (stereo unspecified)
inactive: [1] 6.65% | [2] -0.4% | [3] 13.8% | [4] 10% | [5] 0.3% | [6] 12%

O=C1NC(=O)c2ccc(S)c3cccc1c23
inactive: [1] 0.5% | [2] 0% | [3] -2.35% | [4] -41.1% | [5] 3.35% | [6] -8.05%

Cc1cccc(C(=O)NC(C)C)c1
inactive: [1] -7.75% | [2] -40% | [3] -5.9% | [4] 15.8% | [5] -4.95% | [6] -19.6%

CC(C)C(=O)OCc1ccccc1
inactive: [1] 0.95% | [2] -5.7% | [3] -6.75% | [4] -3.9% | [5] -10.8% | [6] -24.9%

N#CC1=C(N2CCCC2)NC(=O)CC1=O
inactive: [1] 0% | [2] -4.4% | [3] -0.6% | [4] 35.6% | [5] 7.2% | [6] 1.4%

O=S1(=O)C2CCC(Br)C1CCC2Br (stereo unspecified)
inactive: [1] 9.65% | [2] 13.8% | [3] 7.65% | [4] 14.2% | [5] -2.65% | [6] 10.9%

CC(=O)/C(=C/N1CC(=O)NC1=S)C(=O)Nc1ccccc1
inactive: [1] -21.6% | [2] -23.2% | [3] -31.4% | [4] -0.35% | [5] -32.6% | [6] 2%

C=C1C(=O)OC2C=C(C)CC3C=C(CCC=C(C)CCC12)C(=O)O3 (stereo unspecified)
inactive: [1] 0.5% | [2] -33.5% | [3] -13.2% | [4] 4.9% | [5] -27.8% | [6] -17.7%

O=C(O)/C=C/c1c(Cl)cccc1Cl
inactive: [1] -14.6% | [2] -8.05% | [3] -11.9% | [4] -37.2% | [5] -18.1% | [6] -5.8%

CC(C)Nc1nc(N)nc2nc(-c3ccc(Cl)cc3)c(-c3ccc(Cl)cc3)nc12
inactive: [1] -8.7% | [2] -2.5% | [3] -6.85% | [4] -17.4% | [5] 8% | [6] 8%

CN(N)C(=O)Nc1ccc([N+](=O)[O-])cc1
inactive: [1] 16.4% | [2] 5.65% | [3] -2.7% | [4] 7.45% | [5] 12% | [6] -1.75%

CC(=O)N1CC(C)(C)c2c1cc(C)c(O)c2C
inactive: [1] 1.85% | [2] -47.9% | [3] -8.4% | [4] -7.8% | [5] 5.15% | [6] -1.8%

CC1CC([NH-])C([NH-])C(C)(C)C1.[Cl][Pt+2][Cl] (stereo unspecified)
inactive: [1] -4.35% | [2] -4.25% | [3] -9.95% | [4] -12.2% | [5] -10.8% | [6] -49.2%

COc1ccc(OC)c(-c2nc3ccccc3c(=O)[nH]2)c1
inactive: [1] 9.1% | [2] 10.8% | [3] 3.35% | [4] 14.2% | [5] 22.8% | [6] 0%

Cc1ccc(S(=O)(=O)N/N=C/C(C)(C)C)cc1
inactive: [1] 17.4% | [2] -3.25% | [3] 8.95% | [4] -19% | [5] -6.75% | [6] 16.6%

c1ccc(CSCCc2ccncc2)cc1
inactive: [1] 16.4% | [2] -13.6% | [3] -21.1% | [4] -3.2% | [5] -3.55% | [6] 20.2%

Cc1cc(N/N=C/c2ccc(Cl)cc2)c2cc3c(cc2n1)OCO3
inactive: [1] 24.2% | [2] -4.5% | [3] -7% | [4] 1.6% | [5] 27.5% | [6] 14.7%

O=[N+]([O-])c1ccc2nc(C(F)(F)F)cc(Cl)c2c1
inactive: [1] 7.35% | [2] 5.3% | [3] 2% | [4] -66.9% | [5] -1.1% | [6] -9.75%

COc1ccccc1NC(=S)NCCO
inactive: [1] 7.25% | [2] 8.7% | [3] 17.6% | [4] 0.8% | [5] 21.1% | [6] 13.6%

O=S1(=O)C=C(N2CCCCC2)c2ccccc21
inactive: [1] 2.65% | [2] 2.05% | [3] -4% | [4] -13.3% | [5] -52% | [6] 11.8%

O=C1CCC2CCC(=O)N12
inactive: [1] 1.25% | [2] -2.2% | [3] -10.3% | [4] 2.1% | [5] -11.2% | [6] 5.65%

Cc1ccn2c(-c3ccccc3)nnc2c1
inactive: [1] -23.6% | [2] -17.7% | [3] -14.6% | [4] -11.8% | [5] -18.1% | [6] -16%

CCCCCCCCCCCOc1ccc(Cl)cc1Cl
inactive: [1] 10.4% | [2] 16.5% | [3] 8.75% | [4] -4.05% | [5] 30.2% | [6] 12.2%

COCCCNC(=O)C1=CCCN(C)C1
inactive: [1] 6% | [2] -3.45% | [3] -3.55% | [4] -2.45% | [5] -1.55% | [6] -3.3%

ClC1=C(Cl)C2(Cl)C3C(CC4C3C3(Cl)C(Cl)=C(Cl)C4(Cl)C3(Cl)Cl)C1(Cl)C2(Cl)Cl (stereo unspecified)
inactive: [1] -7.65% | [2] -7.4% | [3] -2.75% | [4] -32.1% | [5] 0.15% | [6] -9.9%

N#CCCN(CCC#N)c1ccc(C=Nc2ccc(F)cc2)cc1
inactive: [1] 20% | [2] 9.65% | [3] 11.9% | [4] 15.8% | [5] 18.5% | [6] 45.2%

Nc1ncnc2c1ncn2C1OC(CO)C(NC(=O)C(N)CCC(=O)O)C1O (stereo unspecified)
inactive: [1] 1.75% | [2] -4.2% | [3] 21.6% | [4] -9.4% | [5] -0.9% | [6] -5.3%

C(=N\NC1=NCCCN1)/c1ccc2ccccc2c1
inactive: [1] 4.45% | [2] 1.65% | [3] -13.8% | [4] -28.4% | [5] 0.05% | [6] 1.15%

CC(C)CCCC(C)C1CCC2C(CC(=O)O)C(C3(C)CCC(O)CC3=O)CCC2(C)C1 (stereo unspecified)
inactive: [1] 23.9% | [2] 27.1% | [3] 25.9% | [4] 8.35% | [5] 1.85% | [6] 33%

c1ccc(CNc2cnccn2)cc1
inactive: [1] -20.5% | [2] 10.7% | [3] -7.75% | [4] -22.1% | [5] -3.7% | [6] -4.95%

CC(C)CCOC(=O)CC(CC(=O)OCCC(C)C)C(=O)OCCC(C)C
inactive: [1] 20.9% | [2] -14.5% | [3] 6.35% | [4] 5.9% | [5] -18.1% | [6] 8.15%

CC1(C)COC(c2ccc(Cl)cc2)OC1
inactive: [1] 16.6% | [2] 14.6% | [3] 4.3% | [4] -12.5% | [5] 19.5% | [6] 26.1%

Oc1ccc2ccccc2c1
inactive: [1] -10.3% | [2] -27.8% | [3] -14.8% | [4] -21.4% | [5] -16.4% | [6] 20.9%

COC1(OC)N=C(N)C2(C#N)/C(=N/N(C)C)CC(C)C12C#N (stereo unspecified)
inactive: [1] 11.9% | [2] 4.35% | [3] -18.4% | [4] -16.1% | [5] -22.8% | [6] -40.7%
